Source: PubChem BioAssay (National Center for Advancing Translational Sciences (NCATS))
TrxR1 substrate: rat thioredoxin reductase 1 substrate activity; hit rate 0.01% among 390,000; purified TrxR1 substrate turnover, NADPH consumption readout; AID 588456; Potency, µM (titrated, usually from 114 µM); also: nearly all actives have a fitted effect of over 50% in size
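Rat TrxR1, dispensed at 90 nM, was prereduced with 400 uM NADPH (final) for 5 min at ~22 deg C, then incubated with compound 15 min before 400 uM selenite. A first-read NADPH fluorescence drop versus no-compound background flagged substrates.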
GLP1R inv ag: acts as inverse agonist at human GLP-1 receptor; AID 624417; HEK293 GLP-1R CRE-luciferase, luminescence, 24 h; GLP-1R form is constitutively active; hit rate 1.6% among 410,000; P43220; Potency, µM (series often up to 38.3 µM), usual class: inhibitors; also: nearly all actives have a fitted effect of over 55% in size
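HEK293 cells stably co-expressing a cAMP-responsive luciferase reporter and constitutively active GLP-1R were seeded, incubated 12 h, then exposed to compounds for 24 h at 37 C. Luminescence was read 12 min after detection reagent; inverse agonists lower signal.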
GLP1R ag: agonists of human GLP-1 receptor; P43220; HEK293 GLP-1R CRE-luciferase, luminescence, 4-6 h; cells express a hypersensitive GLP-1R form; Potency, µM (highest dose often 45.6 µM), most hits filed as activators; hit rate 0.007% among 380,000; AID 624172
HEK293 tox: cytotoxicity in counter-screen for GLP-1R inverse agonists; Potency, µM (doses to about 38.3 µM), actives largely listed as inhibitors; AID 624418; hit rate 0.13% among 410,000; HEK293 cAMP-luciferase reporter cells, luminescence, 24 h;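 also: loss of luciferase light is scored as toxicity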
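Here, cytotoxicity is scored as loss of luminescence. The MLSMR collection was tested on cells seeded in medium containing 10% Nu serum, with a 24 hr compound exposure preceded by 12 hours of culture.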
TrxR1 inh: inhibitors of rat thioredoxin reductase 1; hit rate 1% among 390,000; O89049; AID 588453; Potency, µM (titrated, usually from 114 µM), most hits filed as inhibitors; recombinant rTrxR1, NADPH fluorescence consumption, selenite substrate; also: nearly all actives have a fitted effect of over 65% in size
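Rat TrxR1 (90 nM in the dispensed reagent) was pre-reduced with 400 uM NADPH for 5 min at room temperature, then incubated with compound for 15 min. After 400 uM selenite was added, NADPH fluorescence (Ex 340/Em 450 nm) was followed for 8 min.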
IDH1 R132H inh: human IDH1 R132H inhibition. O75874. IDH1-R132H enzyme, NADPH consumption, diaphorase/resazurin fluorescence. Potency, µM (titrated, usually from 76.6 µM), actives largely listed as inhibitors. hit rate 0.093% among 390,000. AID 602179; also: nearly all actives have a fitted effect of over 65% in size
Target sequence (O75874 whole entry R132H, stated change not applied): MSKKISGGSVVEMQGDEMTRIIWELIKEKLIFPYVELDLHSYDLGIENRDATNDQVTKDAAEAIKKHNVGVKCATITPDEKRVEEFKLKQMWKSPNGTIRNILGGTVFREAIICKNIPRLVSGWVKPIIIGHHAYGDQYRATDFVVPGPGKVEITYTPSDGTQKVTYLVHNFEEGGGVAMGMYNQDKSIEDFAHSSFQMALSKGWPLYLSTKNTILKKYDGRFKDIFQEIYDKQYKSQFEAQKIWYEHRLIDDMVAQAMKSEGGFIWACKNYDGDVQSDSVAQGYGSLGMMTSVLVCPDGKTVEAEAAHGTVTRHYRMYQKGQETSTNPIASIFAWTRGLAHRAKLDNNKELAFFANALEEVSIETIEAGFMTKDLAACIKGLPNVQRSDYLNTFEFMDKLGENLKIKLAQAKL
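IDH1-R132H (0.5 ug/mL) preincubated 30 min with compound, then NADPH (0.016 mM) and alpha-KG (2 mM) added; 80 min at RT, pH 7.5. Remaining NADPH coupled via diaphorase/resazurin to fluorescence (540/590 nm); concentration-response curves normalized to no-enzyme control.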
Large screens that a line does not name were inactive. An excerpt weighted towards active compounds, which were near 2.7% of everything screened. Calls follow the shape of the dose curve; as a rule, active = well fitted curve in the direction sought with a large enough effect; inconclusive = small, poorly fitted or top-dose-only effect, or another doubt; inactive = no such curve, though single readings can be large; an effect the other way counts as inactive or inconclusive.

Nc1nc2ncccn2c1-c1ccc(C(F)(F)F)cc1	none (no result: TrxR1 substrate, GLP1R ag, TrxR1 inh, IDH1 R132H inh)
C=C1C(=O)[C@@]23C[C@H]4[C@@H]5[C@@]6(C)CCC[C@@]57[C@@H]2[C@@H](O)[C@@H]1C[C@H]3[C@H]7N4C6	GLP1R inv ag 8.9µM, HEK293 tox inconclusive, TrxR1 inh 22µM
c1ccc(COc2ncnc3c2ncn3CCCN2CCN(Cc3cccc4ccccc34)CC2)cc1	GLP1R inv ag 3.55µM, HEK293 tox inconclusive (no result: TrxR1 substrate, TrxR1 inh)
Cc1ccc(N2C(=O)NC(=O)/C(=C/c3ccc(OC(=O)c4cccs4)cc3)C2=O)cc1	TrxR1 inh 31.6µM
O=C1NC(=S)N(C2CC2)C(=O)/C1=C/c1ccc2c(c1)CCN2CCCCl	TrxR1 inh 7.94µM, IDH1 R132H inh inconclusive
COc1ccc(CNCCc2c[nH]c3ccccc23)c(OC)c1OC	GLP1R inv ag inconclusive
Cc1cc(/C=C2\C(=O)NC(=O)N(c3ccc(Cl)cc3)C2=O)c(C)n1-c1sc2c(c1C#N)CCCC2	GLP1R inv ag inconclusive, TrxR1 inh 50µM
Cc1cc(N2CCCCC2)nc2ccc(NC(=O)/C=C/c3ccc(OC(C)C)cc3)cc12	GLP1R inv ag inconclusive (no result: GLP1R ag)
COc1cc2c(cc1/C=C/[N+](=O)[O-])OCO2	GLP1R inv ag inconclusive, HEK293 tox inconclusive, TrxR1 inh inconclusive
O=C(NCCCN1CC1)Nc1cccc2ccccc12	none
CC(C)c1ccc(N2C(=O)NC(=O)/C(=C/c3cnc(-c4ccccc4)nc3)C2=O)cc1	TrxR1 inh 3.98µM
C=CCN1C(=O)/C(=C/c2ccc3c(c2)CCCN3CCC)C(=O)NC1=S	TrxR1 inh 10µM, IDH1 R132H inh inconclusive
CCC1C(c2ccccc2)N(C)C(c2ccccc2)CC1(O)c1ccccc1 (stereo not drawn)	GLP1R inv ag 2.5µM, HEK293 tox inconclusive
Cc1cc(/C=C2\C(=O)NC(=O)N(c3cccc(F)c3)C2=O)c(C)n1-c1ccc(C(=O)O)c(Cl)c1	none
CSc1ncc(/C=C2/C(=O)NC(=O)N(c3ccc(C(C)C)cc3)C2=O)cn1	TrxR1 inh 10µM
C=CCN(C(=O)C1CC(=O)N(C2CCCC2)C1)c1nc(-c2ccc(S(C)(=O)=O)cc2)cs1 (stereo not drawn)	GLP1R inv ag inconclusive, HEK293 tox inconclusive
NC(Cc1ccc(N(CCCl)CCCl)cc1)C(=O)O (stereo not drawn)	TrxR1 inh 39.8µM (no result: GLP1R inv ag, GLP1R ag, HEK293 tox, IDH1 R132H inh)
COc1cc(C2c3cc4c(cc3CC3COC(=O)C32)OCO4)cc(OC)c1OC (stereo not drawn)	GLP1R inv ag 0.28µM, HEK293 tox inconclusive
CC(C)(C)N1C(=O)NC(=O)/C(=C\c2ccc3c(c2)CCN3CCCCl)C1=O	TrxR1 inh inconclusive
O=C(COc1ccc(Br)cc1)N1CCN(C2CCCC2)CC1	none
c1ccc(CNc2c3c(nc4ccccc24)CCC3)cc1	GLP1R inv ag inconclusive, HEK293 tox inconclusive
Cc1cccc(OP(N)(=O)Oc2cccc(C)c2C)c1C	GLP1R inv ag 11µM
CC1=Nc2cc(C(=O)NCCc3ccc(Cl)cc3)ccc2Sc2ccc(C)cc21	GLP1R inv ag inconclusive, HEK293 tox inconclusive (no result: GLP1R ag)
C=C(C(=O)c1ccccc1)C(CC(=O)c1ccccc1)c1ccccc1 (stereo not drawn)	GLP1R inv ag inconclusive, HEK293 tox inconclusive
CN(C)CCCN(C(=O)CCc1ccccc1)c1nc2ccc(Br)cc2s1	GLP1R inv ag 6.3µM, HEK293 tox inconclusive
CCOc1cc(CNCCc2c[nH]c3ccccc23)cc(Cl)c1OC	GLP1R inv ag 11.2µM, HEK293 tox inconclusive
CCOC(=O)C(O)(c1ccc(N(C)C(=O)COc2ccccc2)cc1)C(F)(F)F (stereo not drawn)	none
CC(=O)NC(Cc1ccc(N(CCCl)CCCl)cc1)C(=O)NC(C(=O)O)C(C)C (stereo not drawn)	TrxR1 inh inconclusive
C[C@H](CO)N1C[C@H](C)[C@H](CN(C)S(=O)(=O)c2ccc(Cl)cc2)OCc2ccccc2-c2c(n(C)c3ccccc23)C1=O	GLP1R inv ag inconclusive, HEK293 tox inconclusive (no result: TrxR1 substrate, TrxR1 inh)
O=C1NC(=O)C(=Cc2cc(Cl)ccc2OCc2ccc(C(=O)O)cc2)C(=O)N1	TrxR1 inh 10µM
Cc1ccc(-n2sc3ccccc3c2=O)cc1	GLP1R inv ag inconclusive, HEK293 tox 10µM
